HT1080 IDH1KD tx = toxicity to HT-1080 IDH1 knockdown cells (counter line) | actives 2% (n = 360,000) | Potency, µM (doses to about 46.1 µM), without a hit: top-dose activity, negative = toxicity, usual class: cytotoxic | AID 686971 | HT-1080 IDH1 knockdown viability, ATP luminescence, 48 h;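 note: 0% = DMSO wells and -100% = cell-free medium wells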
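% activity derives from luminescence (CellTiter-Glo), normalised to DMSO and no-cell wells. HT-1080-IDH1KD cells, 750/well, had 48 h compound exposure at 37 °C.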
KB-V1 MDR tox = kills drug-selected multidrug resistant KB-V1 cells; KB-V1 MDR cells viability, CellTiter-Glo, 72 h; Potency, µM (top dose mostly 46.1 µM), actives largely listed as cytotoxic; actives 3.4% (n = 400,000); note: nearly all actives have a fitted effect of over 60% in size
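Cells of the MDR subline KB-V1 are plated, dosed with compound at multiple concentrations, and incubated 72 h at 37 degrees C; CellTiter-Glo is then added and luminescence read after 10 min.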
HT1080NT lethal = kills 2HG-producing HT-1080-NT fibrosarcoma cells; HT-1080-NT fibrosarcoma viability, CellTiter-Glo ATP luminescence, 48 h; Potency, µM (top dose mostly 46.1 µM), for inactives: at the highest dose activity, negative = less viability, actives largely listed as cytotoxic; actives 1.6% (n = 360,000); AID 686970;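 note: NT is the 2HG producing partner of a matched IDH1 knockdown line; 0% = DMSO-treated cells and -100% = media-only wells without cells; nearly all actives have a fitted effect of over 55% in size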
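Read-out is CellTiter-Glo luminescence after 10 minutes at room temperature, following 48 hours' compound treatment of HT-1080-NT cells (750 cells/well, RPMI, 5% FBS, 37 degrees C).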
KB-3-1 cytotox = kills parental KB-3-1 adenocarcinoma cells | KB-3-1 viability, CellTiter-Glo ATP luminescence, 72 h | Potency, µM (series often up to 46.1 µM), hits mostly cytotoxic | actives 1.4% (n = 400,000) | AID 1347075; note: nearly all actives have a fitted effect of over 60% in size
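Multi-concentration cytotoxicity screen in KB-3-1 cells grown in DMEM lacking phenol red with 10% FBS. After 72 h at 37 °C with compound, ATP-dependent luminescence was recorded.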
An asterisk follows results filed as active; i = inactive; ? = inconclusive; / = no result given; [ ] = dose if it differs, or a comment. In the library only some 5.7% were active in any assay of this set; here they are far more common. Calls come from the whole dose curve; as a rule, active = well fitted curve in the direction sought with a large enough effect; inconclusive = small, poorly fitted or top-dose-only effect, or another doubt; inactive = no such curve, though single readings can be large; an effect the other way counts as inactive or inconclusive. Unless noted, % is set by controls: 0 for no effect and ±100 for the full control effect; potency is the fitted concentration of half-maximal effect.

SMILES	HT1080 IDH1KD tx	KB-V1 MDR tox	HT1080NT lethal	KB-3-1 cytotox
CC1=Nc2cc(C(=O)NCc3ccccc3Cl)ccc2Sc2c(C)ccc(C)c21	/	1.5µM*	/	1µM*
COc1ccc(S(=O)(=O)N2CCC(C(=O)c3ccc4c(c3)OCCO4)CC2)cc1	-26%	i	-28%	?
Cc1ccccc1C(=O)N1CCN(c2ccc(NC(=O)CSc3ccc(Cl)cc3)cc2)CC1	?	?	-25%	18µM*
COc1ccc(C(C)(O)c2nc(-c3csc4ccccc34)cs2)cc1 (configuration not stated)	16µM*	i	?	?
CC(C)N(C(=O)c1cc2c(Cl)nc3ccccc3c2s1)C1CCCCC1	/	i	/	i
CCN1C=C(Cc2ccc(F)cc2)C2=C(C1)C(c1ccc(F)cc1)C(C#N)=C(N)O2 (configuration not stated)	-1%[9.24 µM]	16µM*	?	?
NC(c1ccccc1)c1csc(NC(=O)Nc2ccc(OC(F)(F)F)cc2)n1 (configuration not stated)	18µM*	i	?	i
Cc1ccc(Oc2ccc(C(=O)NCc3ccncc3)cc2)cc1	?	21µM*	?	i
Cc1cc(F)ccc1NC(=O)C1CCC(CNS(=O)(=O)c2ccc3c(c2)CCCC(=O)N3)CC1 (configuration not stated)	/	i	/	i
CC(=O)Nc1ccc(OCC(O)CN2CCN(c3cc(Cl)ccc3C)CC2)cc1 (configuration not stated)	?	4.1µM*	?	?
CN(C)c1ccc(C(c2ccc(N(C)C)cc2)C(O)c2ccccc2)cc1 (configuration not stated)	16%	16µM*	11%	i
Cc1ccc(NC(=O)COc2ccccc2)cc1S(=O)(=O)N1CCCCC1	-17%	?	5%	i
Cc1ccc(CCNc2nc3c(S(=O)(=O)c4ccc(C)cc4)nnn3c3ccsc23)cc1	/	i	/	i
CCOc1cc(/C=C/c2ccc3cccc([N+](=O)[O-])c3n2)ccc1O	-25%	21µM*	-25%	12µM*
CCC(C)(c1nnnn1-c1c(C)cccc1C)N(N=O)c1cccc(C(F)(F)F)c1 (configuration not stated)	-23%	16µM*	0%	?
COC(=O)[C@]12CCCCC=C1N(Cc1ccc3c(c1)OCO3)C(=O)[C@H](CC(=O)NCC1CCCCC1)C2	-12%	?	-24%	i
O=C(/C=C/c1ccco1)NC(=S)Nc1cccc(C(=O)O)c1	1%	?	-3%	i
COc1ccc(Cn2c(NCC(C)C)nc3c2c(=O)n(C)c(=O)n3C)cc1	/	i	/	i
O=C(Nc1cccc(NC(=O)c2ccc(-c3cccc(Br)c3)o2)c1)c1ccco1	?	23µM*	-44%	i
Cc1ccc(Sc2ccc(N3CCCC(C(=O)Nc4ccc(F)c(Cl)c4)C3)nn2)cc1 (configuration not stated)	/	i	/	i
COc1cnc(-c2ccccn2)nc1NC(C)C	?	7.3µM*	?	?
COc1ccc(OC)c(CN2CCN(C(=O)[C@@H](NC(=O)c3cccc(C)c3)C(C)C)CC2)c1	-2%	9.2µM*	-10%	i
Cc1cccc(CN2C(=O)CC(c3ccc(Cl)cc3)c3c(C)nn(-c4nc(C)cc(C)n4)c32)c1 (configuration not stated)	/	i	/	i
COc1ccc2oc(C(=O)OCC(=O)N3C(C)CCCC3C)c(C)c2c1 (configuration not stated)	-4%	i	-6%	i
CCN(CC)C(=O)c1sc2c(c1C)c(=O)n(-c1ccc(C)c(C)c1)c(=O)n2Cc1cc(=O)n2c(C)cccc2n1	/	?	/	i
SMILES	HT1080 IDH1KD tx	KB-V1 MDR tox	HT1080NT lethal	KB-3-1 cytotox
CC1CCC(Nc2nc3c(-c4cccc(C(F)(F)F)c4)nnn3c3ccccc23)CC1 (configuration not stated)	/	i	/	i
O=C(c1ccccc1)c1cnc(Nc2ccccc2Cl)s1	-15%	13µM*	-3%	i
CCCn1c(C)cc(C(=O)COc2ccc(C)nc2[N+](=O)[O-])c1C	3%	16µM*	7%	i
COc1ccc(Oc2ccc(/C=C/C(=O)c3ccc(O)cc3)cc2[N+](=O)[O-])cc1	?	?	23µM*	i
COc1ccc(NC(=O)c2cccc(Oc3ccccc3)c2)cn1	3.7µM*	?	5.2µM*	8.2µM*
CC1CCN(C(=O)CN(C)S(=O)(=O)c2cccc3nsnc23)CC1	2%	23µM*	-2%	i
CCOc1ccccc1CNC(=O)c1cccn1-c1nnc(N2CCCC2)s1	/	i	/	i
Cc1ccc2c(=O)n3c(nc2c1)C(Cc1ccc(O)cc1)NC(=O)c1cc2ccccc2cc1-3 (configuration not stated)	6.5µM*	?	5.2µM*	16µM*
Cc1ccc(C)c(N2CCN(C(=O)Cn3c(-c4cccs4)cc4ccccc43)CC2)c1	/	i	/	i
Cc1ccc(NC(=O)C2CCN(S(=O)(=O)c3ccc4c(c3)CC(C)N4C(=O)C3CCC3)CC2)nc1 (configuration not stated)	?	?	-26%	?

Screens (PubChem)
